Screens as filed in PubChem BioAssay.
Rows were chosen to be rich in hits. Some 9% of all compounds tested hit in one or more screens of this group.
IMPase Li inh: qHTS Assay for Identifying the Cell-Membrane Permeable IMPase Inhibitors: Potentiation with Lithium; 210,000 compounds, 0.35% hits; CHO-M1 cells, IP1 TR-FRET (IP-One), carbachol + lithium; Potency, µM (top dose mostly 59.4 µM), without a hit: top-dose activity, negative = IMPase inhibition, most hits filed as inhibitors; active = well fitted curve in the direction sought with a large enough effect; inconclusive = small, poorly fitted or top-dose-only effect, or another doubt; inactive = no such curve, though single readings can be large; an effect the other way counts as inactive or inconclusive;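 also: IP1 builds up when IMPase is blocked and the TR-FRET signal falls; plate controls were basal vehicle for no effect and high inhibitor control for full effect; nearly all actives have a fitted effect of over 50% in size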
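Readout is a homogeneous TR-FRET IP1 immunoassay (Ex 320, Em 665 and 620), where raised cytosolic IP1 lowers signal. Cells were CHO-M1 treated 30 min at 37C with test compounds plus a little lithium; AC50 values came from Hill-equation fitting.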
LMNA splice mod: qHTS Assay for Modulators of Lamin A Splicing | Potency, µM (doses to about 46.1 µM), inactives show at the highest dose ratio change, negative = inhibition, most hits filed as inhibitors | AID 1487, 2009 | 200,000 compounds, 0.01% hits | HeLa LMNA splicing GFP/RFP minigene ratio, 48 h; active = well fitted inhibition curve with a large enough effect in the signal ratio, with a control signal flat, not every such curve was filed as active; inconclusive = small, poorly fitted or top-dose-only effect, or effect the other way, or a change in a side signal; the % refers to the signal ratio
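S3 HeLa cells stably expressing lamin A-EGFP splicing minigene plus DsRed2, 600 cells/well, 48 h compound exposure at 37C. Laser-scanning cytometry; analysed as GFP (500-530 nm)/RFP (575-640 nm) total intensity ratio; 0.5% DMSO vehicle.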
KinaseGlo FLuc: Counterscreen for Luciferase (Kinase-Glo TM) Inhibition; Luciferin 4-monooxygenase (Photuris pensylvanica), Q27757; Kinase-Glo luciferase, ATP luminescence, 8 min; Potency, µM (doses to about 38.3 µM), for inactives: top-dose activity change, negative = inhibition, most hits filed as inhibitors; 200,000 compounds, 0.28% hits; AID 1379, 2008; active = well fitted curve in the direction sought with a large enough effect; inconclusive = small, poorly fitted or top-dose-only effect, or another doubt; inactive = no such curve, though single readings can be large; an effect the other way counts as inactive or inconclusive; also: nearly all actives have a fitted effect of over 60% in size
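Light output from Kinase-Glo luciferase with luciferin and 10 uM ATP in 50 mM imidazole pH 7.2, KCl, MgCl2, Tween 20, BSA; compound pin-delivered, 8-min ambient incubation, then luminescence read.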
HPGD inh: qHTS Assay for Inhibitors of HPGD (15-Hydroxyprostaglandin Dehydrogenase); 15-hydroxyprostaglandin dehydrogenase [NAD(+)] (Homo sapiens), P15428; purified HPGD, NADH fluorescence kinetic, PGE2 substrate; Potency, µM, without a hit: at the highest dose activity change, negative = inhibition, actives largely listed as inhibitors; 150,000 compounds, 4.3% hits
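NADH formation kinetics: reaction with 30 uM PGE2 and 1 mM NAD+ (final), 20 nM enzyme, Tris-HCl pH 8 with Tween 20, after 15 min compound preincubation at room temperature. Fluorescence change, last versus first of five reads.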
ALDH1A1 inh: qHTS Assay for Inhibitors of Aldehyde Dehydrogenase 1 (ALDH1A1); Purified ALDH1A1, NADH fluorescence, propionaldehyde substrate; Potency, µM (top dose mostly 75.3 µM), inactives show at the highest dose activity, negative = inhibition, most hits filed as inhibitors; AID 1030, 2008; 220,000 compounds, 7.3% hits;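 also: plate controls were no enzyme wells and a reference inhibitor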
Target sequence (P00352 whole entry, looked up): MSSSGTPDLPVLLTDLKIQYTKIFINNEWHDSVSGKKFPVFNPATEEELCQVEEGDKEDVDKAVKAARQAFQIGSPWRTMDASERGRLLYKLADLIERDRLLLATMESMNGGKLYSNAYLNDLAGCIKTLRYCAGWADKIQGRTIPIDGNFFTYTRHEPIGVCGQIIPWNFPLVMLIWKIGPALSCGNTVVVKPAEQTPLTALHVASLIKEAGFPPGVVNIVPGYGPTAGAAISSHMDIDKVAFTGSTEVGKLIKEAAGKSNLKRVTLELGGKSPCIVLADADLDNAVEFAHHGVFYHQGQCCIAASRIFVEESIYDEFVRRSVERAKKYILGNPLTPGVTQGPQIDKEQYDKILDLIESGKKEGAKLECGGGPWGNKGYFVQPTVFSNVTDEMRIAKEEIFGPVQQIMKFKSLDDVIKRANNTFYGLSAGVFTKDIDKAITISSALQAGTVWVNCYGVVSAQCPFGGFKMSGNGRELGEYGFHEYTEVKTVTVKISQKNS
* hit, by the source's call; ? = inconclusive; . = no result given; [ ] = another dose, or the depositor's remark. Unless noted, calls follow the shape of the dose curve; as a rule, active = well fitted inhibition curve with a large enough effect (not every such curve was filed as active); inconclusive = small, poorly fitted or top-dose-only effect, or another doubt; inactive = no such curve, though single readings can be large or run the other way. Unless noted, % is scaled to controls: 0 for no effect and ±100 for the full control effect; potency is read from the fitted curve at half-maximal effect.

SMILES	IMPase Li inh	LMNA splice mod	KinaseGlo FLuc	HPGD inh	ALDH1A1 inh
O=C(c1ccc(Cl)c(S(=O)(=O)N2CCOCC2)c1)N(c1ccccn1)C1CCCCC1	6%	.	5%	.	?
N#CC1=C(SCc2ccccc2Cl)NC(=O)C(C(N)=O)C1 (stereo not drawn)	-12%[38.3 µM]	-1%	-1%	-9%	16µM*
CCN1CCN(C(=S)NC(C)c2ccccc2)CC1 (stereo not drawn)	11%	-12%	-2%	-12%	19µM*
CCOC(=O)c1sc(=S)n(-c2ccccc2)c1SC	20%[38.3 µM]	4%	0%	-22%	-10%
Cc1ccccc1N1CCN(C2=NC(=O)/C(=C\c3cccs3)S2)CC1	13%	?	-2%	25µM*	16µM*
O=C(O)C1Cc2c([nH]c3ccccc23)C(c2coc3ccccc3c2=O)N1 (stereo not drawn)	-2%	.	-2%	-8%	4%
COCCn1c(=NC(=O)/C=C/c2ccccc2)sc2cc(NC(C)=O)ccc21	-2%	?	5%	?	-6%
O=C1C2C3c4ccccc4C(c4ccccc43)C2C(=O)N1Cc1ccco1 (stereo not drawn)	.	?	.	.	-6%
O=C(CSc1nc(-c2ccco2)cc(C(F)(F)F)n1)Nc1ccc(C(=O)N2CCOCC2)cc1	7%	7%	-3%	22µM*	-4%
CSc1ccccc1NC(=O)COc1ccc(Cl)cc1Cl	.	1%	.	.	0%
O=C(c1cc(-c2ccccn2)nc2c(Cl)cccc12)N1CCN(S(=O)(=O)c2ccccc2)CC1	-5%	-3%	2%	-16%	16µM*
Cc1ccc(-c2nnc(-n3nc(C)cc3C)c3ccccc23)cc1	3%	-11%	-2%	-13%	9%
CCc1cnc2c(c1SCc1ccccc1C)c(=O)n(C)c(=O)n2C	.	-7%[46 µM]	.	.	.
Cc1cc(C)c2c(=O)n(CC(=O)NCCCN3CCOCC3)sc2n1	24%[38.3 µM]	4%	7.9µM*	?	?
CCOC(=O)N1CCN(c2ncnc3c2cnn3-c2ccc(Cl)cc2)CC1	17%[38.3 µM]	?	5%	?	4µM*
O=C(c1cc2ncc(Br)cn2n1)N1CCCCC1	-3%	.	-1%	.	?
CCOC(=O)CSc1nnc(CSc2nc3ccccc3c(=O)[nH]2)n1-c1ccccc1	31%[38.3 µM]	-4%	2%	4.5µM*	?
CCN(CC)S(=O)(=O)c1ccc(-c2nnc(SCC(C)=O)o2)cc1	-12%[38.3 µM]	-2%	1%	-21%	?
COc1ccc(N=Nc2cnc(C)nc2-c2ccccc2)cc1	27%[38.3 µM]	?	0%	-24%	-13%
CCOC(=O)c1cnc(-n2nc(C)cc2C)nc1Nc1ccc(C)cc1	1%	-5%	2%	-3%	0%
CCN(CC)CCN1C(=O)C(=O)/C(=C(/O)c2cccc(OC)c2)C1c1ccccn1 (stereo not drawn)	11%[38.3 µM]	14%	-5%	32µM*	?
O=C(CCN1CCOCC1)c1ccc(Cl)cc1	3%	.	-5%	.	0.089µM*
CC(C)NC(=O)N1CCCC2(CCN(C(=O)c3ccncc3)CC2)C1	6%	.	-1%	-5%	9%
CC(C)NC(=O)CCNC(=O)c1ccc(F)cc1	10%[38.3 µM]	5%	2%	-6%	2.8µM*
Cc1cccc2nc(CSc3nc4ccccc4o3)cn12	15%	-3%	-4%	-4%	?
SMILES	IMPase Li inh	LMNA splice mod	KinaseGlo FLuc	HPGD inh	ALDH1A1 inh
Cc1cc(C)cc(-n2c(C)cc(/C=N/NC(=O)CSc3ncccn3)c2C)c1	9%[38.3 µM]	?	-3%	-15%	28µM*
COc1ccc(C(=O)/C(=C/c2cccs2)c2nc3ccccc3o2)cc1	41%[38.3 µM]	?	-1%	35µM*	2µM*
O=C(CNS(=O)(=O)c1ccccc1)OCC(=O)c1ccc([N+](=O)[O-])cc1	3%	-12%	4%	-4%	1.1µM*
N#CC1=C(N)NC(SCC(=O)O)=C(C#N)C12CCCC2	-15%[38.3 µM]	4%	13%	13µM*	5.6µM*
CN(C)n1cnc2ccsc2c1=O	0%	9%[46 µM]	2%	.	0%
O=C(NC1CCS(=O)(=O)C1)c1cccc(S(=O)(=O)N2CCCCC2)c1 (stereo not drawn)	-2%[38.3 µM]	-3%	2%	0%	3%
Cc1ccc(C(C[N+](=O)[O-])c2c(-c3ccccc3O)[nH][nH]c2=O)cc1 (stereo not drawn)	2%	?	0%	-24%	20µM*
COc1cc(CCC(=O)OCC(=O)Nc2c(C)cccc2C(C)C)cc(OC)c1OC	4%	-1%	3%	-6%	9%
CC1(C)CC(=O)c2sc(NC(=O)CN3CCCCC3)nc2C1	4%[38.3 µM]	23%	2%	-20%	20µM*
O=C(CSc1ccccc1Cl)N1CCC(c2nc3ccccc3s2)CC1	6%[38.3 µM]	?	1%	-4%	13µM*
COc1ccc2nc3cc(Cl)ccc3c(Nc3ccc(O)c(CN4CCN(C)CC4)c3)c2c1	29%	.	-7%[7.66 µM]	3%	5%[13.5 µM]
COc1ccc(NC(=O)CSc2nc3ccccc3n2CC(=O)Nc2cccc(C)c2C)cc1	.	11%[46 µM]	.	.	.
COc1ccc(OC2C(O)COC2/C=C/c2ccccc2)cc1 (stereo not drawn)	.	.	.	.	4%[13.5 µM]
C/C(=N\NC(=O)c1cccnc1)c1cc(C)oc1C	-11%	1%	0%	-3%	-9%
NC(=O)c1ccc[n+]([C@@H]2OC(COP(=O)([O-])OP(=O)(O)OCC3OC(n4cnc5c(N)ncnc54)C(OP(=O)(O)O)C3O)C(O)C2O)c1 (stereo partly drawn)	7%	.	?	-3%	?
CN(C)CCn1nnc2c(=O)oc3ccccc3c21	7%	-2%[46 µM]	-7%	.	6%
O=C(NC(=S)Nc1ccc(S(=O)(=O)Nc2ccccc2)cc1)C1CC1	15%	10%[46 µM]	0%	.	22µM*
Cc1cccc(NC(=O)CSc2ncnc3c2oc2ccccc23)c1	3%[38.3 µM]	0%	2%	-17%	6%
Cn1cccc1Cc1nnc(SCC(=O)NCc2ccco2)n1-c1ccc(F)cc1	6%	-4%	-1%	-5%	13µM*
O=C(Nc1ccc(O)cc1)c1cc(S(=O)(=O)N2CCCC2)ccc1Cl	.	?	.	.	4.5µM*
COc1ccc(-c2nc(-c3ccccc3)oc2NC(C)C)cc1	8%	.	0%	-6%	3%
COc1ccccc1CCn1c(=O)c(-c2ccc(Cl)cc2)nc2cncnc21	6%	.	-2%	-3%	6%
